Experimental data published in PubChem BioAssay (NCATS).
Results filed as inconclusive are left out. The source made the active and inactive calls. Unless noted, calls come from the whole dose curve; as a rule, active = well fitted curve in the direction sought with a large enough effect; inconclusive = small, poorly fitted or top-dose-only effect, or another doubt; inactive = no such curve, though single readings can be large; an effect the other way counts as inactive or inconclusive. Peptide text beside a SMILES is read from it.

Tests used:
[1] = Confirmation and Secondary Assay for Modulators of Hemoglobin Beta Chain Splicing at IVS2 654 locus (AID 910);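 note: per-well total GFP intensity by laser scanning cytometry after 2-day treatment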
Method in brief: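 HeLa cells stably carrying EGFP interrupted by mutant beta-globin IVS2-654 intron (CMV-driven) were treated with compound for 2 days at 37C; corrected splicing was scored as total peak GFP intensity per well (488 nm excitation, 500-520 nm emission).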

[2] = Confirmation and Secondary Assay for Modulators of Hemoglobin Beta Chain Splicing at IVS2 705 locus (AID 930);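 note: HeLa cells stably expressing the EGFP-705 splicing reporter; GFP fluorescence per well restored by corrected splicing of the IVS2-705 intron in EGFP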
Method in brief: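 HeLa EGFP-705 reporter; 500 cells/well, o/n 37C 5% CO2; cpd 2 d; 488 ex/500-520 em laser scan; total peak GFP intensity/well. Ref: 500 nM […] antisense PNA.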

[3] = S16 Schwann cell PMP22 intronic element beta-lactamase assay (AID 624044; calls by dose curve; note: nearly all actives have a fitted effect of over 15% in size)
Method in brief: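 Beta-lactamase reporter under a PMP22 intronic regulatory element in stable S16 rat Schwann cells; 24 h compound exposure. 460 nm blue signal normalized between DMSO (0%) and potassium clavulanate, with 535 nm FRET tracking viability; curves classed by r2 and response.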

[4] = test system: 7G8; experiment: qHTS profiling for inhibitors of Plasmodium falciparum proliferation (AID 504749); note: nearly all actives have a fitted effect of over 60% in size; note: potency is the fitted concentration of half-maximal effect; details: P. falciparum in erythrocytes, SYBR Green DNA, 72 h; series mostly up to 12.8 µM
Method in brief: (§1)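 Quantitative HTS: compounds pinned into medium, infected erythrocytes added (0.3% parasitemia, 2.5% hematocrit), 72 h culture at 37 C under 5% CO2. Saponin/Triton lysis with SYBR Green I, overnight RT, then fluorescence read.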

[5] = test system: CP215; experiment: as above; details: P. falciparum in erythrocytes, SYBR Green DNA, 72 h; series mostly up to 12.8 µM
Method in brief: as §1

[6] = test system: DFO2036; experiment: as above; details: P. falciparum in erythrocytes, SYBR Green DNA, 72 h; series mostly up to 12.8 µM
Method in brief: as §1

[7] = test system: DIV14; experiment: as above; details: P. falciparum in erythrocytes, SYBR Green DNA, 72 h; series mostly up to 12.8 µM
Method in brief: as §1

[8] = test system: DIV17; experiment: as above; details: P. falciparum in erythrocytes, SYBR Green DNA, 72 h; series mostly up to 12.8 µM
Method in brief: as §1

[9] = test system: GB4; experiment: as above; details: P. falciparum in erythrocytes, SYBR Green DNA, 72 h; series mostly up to 12.8 µM
Method in brief: as §1

[10] = test system: ICS; experiment: as above; details: P. falciparum in erythrocytes, SYBR Green DNA, 72 h; series mostly up to 12.8 µM
Method in brief: as §1

[11] = test system: W2; experiment: as above; details: P. falciparum in erythrocytes, SYBR Green DNA, 72 h; series mostly up to 12.8 µM
Method in brief: as §1

[12] = target: Cytochrome P450 3A4 (Homo sapiens) (UniProt P08684); experiment: qHTS Assay for Inhibitors and Substrates of Cytochrome P450 3A4 (AID 884); note: nearly all actives have a fitted effect of over 50% in size; note: potency is the fitted concentration of half-maximal effect
Method in brief: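 Luminescent readout of luciferin produced by CYP3A4 (20 nM) dealkylation of Luciferin-PPXE, 25 uM (its KM). NADPH-driven reaction ran 60 min at RT after 10 min compound preincubation; data scaled to 57 uM ketoconazole as 100% inhibition.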

[13] = target: Cytochrome P450 3A4 (Homo sapiens) (UniProt P08684); experiment: qHTS Assay for Activators of Cytochrome P450 3A4 (AID 885); note: nearly all actives have a fitted effect of over 65% in size
Method in brief: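 Luminescent readout of luciferin formed from 25 uM Luciferin-PPXE (KM level) by 20 nM CYP3A4 in 200 mM KPO4, with 60 min NADPH-driven reaction at room temperature after 10 min compound exposure. Ketoconazole (57 uM) defined 100% inhibition.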

Measured: Potency

Sequence of Cytochrome P450 3A4 (Homo sapiens) (P08684 whole entry, looked up): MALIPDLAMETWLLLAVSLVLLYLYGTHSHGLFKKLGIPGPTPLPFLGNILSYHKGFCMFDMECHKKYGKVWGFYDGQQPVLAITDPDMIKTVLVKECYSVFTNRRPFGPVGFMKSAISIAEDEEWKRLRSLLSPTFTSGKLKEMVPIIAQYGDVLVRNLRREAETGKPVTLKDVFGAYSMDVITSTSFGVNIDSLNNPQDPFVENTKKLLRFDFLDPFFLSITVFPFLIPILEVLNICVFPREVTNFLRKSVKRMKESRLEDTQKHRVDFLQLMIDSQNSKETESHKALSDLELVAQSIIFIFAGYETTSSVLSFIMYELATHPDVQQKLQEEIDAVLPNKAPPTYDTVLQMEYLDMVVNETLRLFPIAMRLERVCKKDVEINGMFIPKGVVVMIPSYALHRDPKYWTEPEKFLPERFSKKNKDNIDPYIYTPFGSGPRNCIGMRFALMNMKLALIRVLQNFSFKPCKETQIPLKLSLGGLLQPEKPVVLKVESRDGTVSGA

CCC(CCC(C)C1CCC2C3CC=C4CC(O)CC[C@@]4(C)C3CC[C@@]12C)C(C)C (some centres undefined)
not listed: [12] | [13]
inactive: all other assays above

CNC1CC(N)[C@H](O)[C@@H](O[C@@H]2OC(CO)C3OC4(OC(C(N)CO)C(O)C(O)C4O)O[C@@H]3[C@H]2O)C1O (some centres undefined)
not listed: [3] | [11] | [13]
inactive: all other assays above

CCOC(=O)C1=CC(OC(CC)CC)C(NC(C)=O)C(N)C1 (centres undefined)
inactive: [13] | [1] | [2] | [3] | [5]
active: [11] 6750 nM

COC1C=CO[C@@]2(C)Oc3c(C)c(O)c4c(O)c(c(C=NN5CCN(C)CC5)c(O)c4c3C2=O)NC(=O)/C(C)=C\C=CC(C)C(O)[C@@H](C)C(O)C(C)[C@H](OC(C)=O)C1C (some centres undefined)
inactive: [1] | [2] | [3]
active: [4] 112 nM | [5] 4260 nM | [6] 3550 nM | [7] 301 nM | [8] 269 nM | [9] 953 nM | [10] 89.1 nM | [11] 120 nM

CN1CC(=O)N=C1N
not listed: [13]
inactive: all other assays above

C[C@]12CCC(=O)C=C1CCC1C2C(=O)C[C@]2(C)C1CC[C@]2(O)C(=O)CO (some centres undefined)
not listed: [7] | [13]
inactive: all other assays above

CC(=O)N[C@H](CC(C)C)C(=O)O
not listed: [12] | [13]
inactive: all other assays above

COc1ccc2cc(C(C)CO)ccc2c1 (centres undefined)
not listed: [6] | [13]
inactive: all other assays above

COC(=O)C(Cc1ccccc1)NC(=O)C(N)CC(=O)O (stereo not drawn) (H-Asp-Phe-OMe; configuration not given here)
not listed: [13]
inactive: all other assays above

Nc1nc2ncc(CNc3ccc(C(=O)NC(CCC(=O)O)C(=O)O)cc3)nc2c(=O)[nH]1 (centres undefined)
not listed: [5] | [7] | [13]
inactive: all other assays above

CCC(C)C(=O)OC1CCC=C2C=CC(C)C(CCC3CC(O)CC(=O)O3)[C@@H]21 (some centres undefined)
active: [12] 20000 nM
not listed: [3]
inactive: all other assays above

CC[C@@]12CCCN3CCc4c(n(c5ccccc45)[C@](O)(C(=O)OC)C1)C32 (some centres undefined)
inactive: [1] | [2] | [5] | [6] | [7] | [9]

COc1cc(C2c3cc4c(cc3C(O[C@@H]3OC5COC(c6cccs6)OC5C(O)C3O)C3COC(=O)C23)OCO4)cc(OC)c1O (some centres undefined)
inactive: [13] | [1] | [2]
active: [12] 6310 nM | [4] 631 nM | [5] 4260 nM | [6] 1120 nM | [7] 1900 nM | [8] 4260 nM | [9] 2390 nM | [10] 1260 nM | [11] 1200 nM

COC(=O)N/N=C/C1=C[N+](=O)c2ccccc2[N+]1=O
not listed: [3] | [11] | [13]
inactive: all other assays above

OCC1O[C@H](OC2C(CO)O[C@@](O)(CO)C2O)C(O)C(O)C1O (some centres undefined)
not listed: [6] | [13]
inactive: all other assays above

CC(=O)N[C@@H]1C(O)OC(CO)C(O)C1O (some centres undefined)
not listed: [3] | [4] | [7] | [9] | [13]
inactive: all other assays above
